# From article PMC5540273 (PLoS ONE, 2017)
# Columns and labels:
# Conditions in all cases: concentration: 1 μM, replicates: in singlicate; n = 1
# VRK2 = test system: VRK2
# WEE1 = test system: WEE1
# WEE2 = test system: WEE2
# WNK1 = test system: WNK1
# WNK2 = test system: WNK2
# WNK3 = test system: WNK3
# WNK4 = test system: WNK4
# YANK1 = test system: T1, YANK1
# T1 construct: gene STK32A
# YANK2 = test system: T2, YANK2
# T2 construct: gene STK32B
# YANK3 = test system: T3, YANK3
# T3 construct: gene STK32C
# YES = test system: T4, YES
# T4 construct: gene YES1
# YSK1 = test system: T5, YSK1
# T5 construct: gene STK25
# YSK4 = test system: T6, YSK4
# T6 construct: gene MAP3K19
# ZAK = test system: ZAK
# ZAP70 = test system: ZAP70
# p38-alpha = test system: T7, p38-alpha
# T7 construct: gene MAPK14
# p38-beta = test system: T8, p38-beta
# T8 construct: gene MAPK11
# p38-delta = test system: p38-delta
# p38-gamma = test system: T9, p38-gamma
# T9 construct: gene MAPK12
# 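Also: KINOMEscan kinase panel screen.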
Structure (SMILES),%Inh (VRK2),%Inh (WEE1),%Inh (WEE2),%Inh (WNK1),%Inh (WNK2),%Inh (WNK3),%Inh (WNK4),%Inh (YANK1),%Inh (YANK2),%Inh (YANK3),%Inh (YES),%Inh (YSK1),%Inh (YSK4),%Inh (ZAK),%Inh (ZAP70),%Inh (p38-alpha),%Inh (p38-beta),%Inh (p38-delta),%Inh (p38-gamma)
Nc1ncnc2[nH]c(-c3ccccc3)nc12 [AH5015],30%,0%,0%,10%,9%,13%,19%,98%,4%,9%,18%,0%,94.4%,33%,0%,0%,0%,6%,0%
C[C@@H]1CCCCN1c1cc(-c2ccc3c(N)n[nH]c3c2)nc(N)n1 [GSK2258759],0%,0%,13%,0%,6%,16%,39%,3%,0%,0%,14%,0%,0%,0%,0%,80%,0%,26%,0%
Cl.c1ccc(-c2n[nH]cc2-c2ccnc(-c3ccc(CN4CCOCC4)cc3)c2)nc1 [GW776245],0%,16%,0%,0%,0%,0%,0%,0%,0%,0%,0%,0%,0%,13%,0%,17%,23%,7%,55%
Cc1cc(-c2ccc3c(c2)CC[C@@H](N[C@@H](C)c2ccccc2)C3)cnc1N.Cl [GW412617],0%,18%,11%,0%,0%,7%,0%,2%,4%,33%,4%,0%,100%,1%,0%,0%,0%,25%,0%
Cn1ccc2ncnc(Oc3ccc(NC(=O)Nc4ccccc4)cc3)c21,0%,0%,0%,0%,0%,0%,1%,17%,0%,0%,0%,0%,93.1%,0%,0%,0%,0%,6%,0%
Cc1cc(NCC(c2ccccc2)c2ccccc2)nc(NCc2ccc(C(F)(F)F)cc2)n1 [GW497681],0%,11%,0%,0%,0%,27%,37%,0%,0%,0%,0%,0%,13%,0%,7%,7%,0%,45%,0%
CCCc1ccc(S(=O)(=O)NC2CCN(c3ccnc(Nc4ccc(F)cc4)n3)C2)cc1 (centres unmarked) [GSK1379715],7%,6%,0%,17%,0%,20%,4%,18%,0%,100%,22%,100%,31%,67%,0%,3%,0%,29%,0%
Clc1cc(Cl)cc(Nc2ccnc(Nc3cc(Cl)cc(Cl)c3)n2)c1 [GSK175726],6%,6%,0%,0%,0%,22%,32%,0%,0%,14%,20%,3%,0%,2%,0%,26%,0%,12%,40%
Cc1cccc(-c2nc(Nc3ccc4[nH]ncc4c3)c3ccccc3n2)n1 [GW857175],0%,4%,0%,0%,51%,40%,50%,17%,0%,59%,13%,0%,19%,0%,31%,0%,32%,0%,50%
O=C1NC(=O)C(N2CCc3ccccc32)=C1c1ccccc1Cl [SB-373598],0%,6%,9%,0%,2%,22%,75%,13%,16%,20%,10%,0%,0%,17%,0%,0%,35%,6%,18%
COc1ccccc1-c1ccc2c(NC(=O)C3CC3)n[nH]c2n1 [SB-711239],21%,8%,5%,7%,0%,37%,0%,15%,0%,20%,0%,0%,0%,0%,13%,26%,9%,6%,2%
